Measured values taken from the supplement of paper PMC8975748.
Counter-ions that a name gives are not always drawn.

test system: Saccharomyces cerevisiae BY4741 SeMeCo community; assay: z-score of prototroph abundance vs DMSO median; higher = larger share of this subpopulation than in DMSO controls; conditions: 10 µM; 24 h; SM minimal medium; subpopulation (auxotrophy): Prototroph
Procedure: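 Fluorescent four-plasmid SeMeCo (self-establishing metabolically cooperating S. cerevisiae BY4741 community; plasmids pH-mRuby2, pL-mWasabi, pU-eCFP, pM-TagRFP657) was grown 24 h in minimal SM medium with each Selleck FDA-approved drug at 10 µM in 384-well plates. Cells were fixed and imaged by high-content confocal microscopy. For each auxotrophic subpopulation (and the prototroph), a z-score gives the deviation from the DMSO vehicle-control population median.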

Compared with `CCOC(=O)Nc1ccc(NCc2ccc(F)cc2)cc1N` [Retigabine], `CCN(CC)CCOC(=O)C(O)(c1ccccc1)c1ccccc1` [Benactyzine hydrochloride] is lower in “z-score of prototroph abundance” value: 0.21 for the first, -0.56 for the second.

Compared with `Oc1cc(Cl)ccc1Oc1ccc(Cl)cc1Cl` [Triclosan], `CCOC(=O)Nc1ccc(NCc2ccc(F)cc2)cc1N` [Retigabine 2HCl] is lower in “z-score of prototroph abundance” value: 2.53 for the first, 0.05 for the second.

Compared with `Nc1nc(N)nc(NC2CC2)n1` [Cyromazine], `COc1ccc2c3c([nH]c2c1)C(C)=NCC3` [Harmaline] is higher in “z-score of prototroph abundance” value: -1.21 for the first, 3.47 for the second.

Compared with `CN[C@@H]1[C@@H](O)[C@@H](O[C@@H]2[C@@H](O)[C@H](O[C@H]3O[C@H](CN)CC[C@H]3N)[C@@H](N)C[C@H]2N)OC[C@]1(C)O.CN[C@@H]1[C@@H](O)[C@@H](O[C@@H]2[C@@H](O)[C@H](O[C@H]3O[C@H]([C@@H](C)N)CC[C@H]3N)[C@@H](N)C[C@H]2N)OC[C@]1(C)O.CN[C@@H]1[C@@H](O)[C@@H](O[C@@H]2[C@@H](O)[C@H](O[C@H]3O[C@H]([C@@H](C)NC)CC[C@H]3N)[C@@H](N)C[C@H]2N)OC[C@]1(C)O` [Gentamicin Sulfate], `C[C@H]1O[C@H](O[C@H]2[C@H](O)[C@@H](O)[C@@H](O)[C@H](O)[C@@H]2O)[C@@H](N)C[C@@H]1NC(=N)C(=O)O` [Kasugamycin hydrochloride] is lower in “z-score of prototroph abundance” value: 0.63 for the first, 0.23 for the second.

First: CN(C)C(=O)Oc1ccc[n+](C)c1 [Pyridostigmine Bromide]
Second: CCN(C)C(=O)Oc1cccc([C@H](C)N(C)C)c1 [Rivastigmine]
The “z-score of prototroph abundance” value of the first is higher: -0.27 for the first, -0.39 for the second.

Going from `CC[C@H]1[C@@H]2C[C@H]3[C@@H]4N(C)c5ccccc5[C@]45C[C@@H]([C@@H]2[C@H]5O)N3[C@@H]1O` [Ajmaline] to `CN1[C@@H]2C[C@@H](OC(=O)[C@H](CO)c3ccccc3)C[C@H]1[C@@H]1O[C@@H]12` [Scopolamine HBr], the “z-score of prototroph abundance” value rises from 0.22 to 0.86.

First: C=CCN1C[C@H](C(=O)N(CCCN(C)C)C(=O)NCC)C[C@@H]2c3cccc4[nH]cc(c34)C[C@H]21 [Cabergoline]
Second: CCN1CC2(OC(=O)c3ccccc3NC(C)=O)CCC(OC)C34C1C(CC23)C1(O)CC(OC)C2CC4C1(O)C2OC (centres undefined) [Lappaconitine]
The “z-score of prototroph abundance” value of the first is lower: -0.35 for the first, 0.24 for the second.

Compared with `CN(C)[C@@H]1C(=O)C(C(N)=O)=C(O)[C@@]2(O)C(=O)C3=C(O)c4c(O)cccc4[C@@](C)(O)[C@H]3[C@H](O)[C@@H]12` [Oxytetracycline (Terramycin)], `C=C(C)[C@H]1Cc2c(ccc3c2O[C@@H]2COc4cc(OC)c(OC)cc4[C@@H]2C3=O)O1` [Rotenone (Barbasco)] is lower in “z-score of prototroph abundance” value: -0.34 for the first, -0.73 for the second.

Going from `C[C@@H]1CC[C@H]2[C@@H](C)C(=O)O[C@@H]3O[C@@]4(C)CC[C@@H]1[C@]32OO4` [Artemisinin] to `CC1(C)SC2C(N)C(=O)N2C1C(=O)O` (centres undefined) [6-Aminopenicillanic acid], the “z-score of prototroph abundance” value falls from 1.7 to 0.04.

First: O=C(O[C@H]1C[N+]2(CCCOc3ccccc3)CCC1CC2)C(O)(c1cccs1)c1cccs1 [Aclidinium Bromide]
Second: CC[N+](C)(CC)CCOC(=O)C(O)(c1ccccc1)c1ccccc1 [Methylbenactyzine Bromide]
The “z-score of prototroph abundance” value of the first is lower: -0.31 for the first, 1.09 for the second.

Compared with `CN(C)[C@@H]1C(=O)C(C(N)=O)=C(O)[C@@]2(O)C(=O)C3=C(O)c4c(O)cccc4[C@@](C)(O)[C@H]3[C@H](O)[C@@H]12` [Oxytetracycline Dihydrate], `C[N+]1(C)[C@@H]2C[C@@H](OC(=O)[C@H](CO)c3ccccc3)C[C@H]1[C@@H]1O[C@@H]12` [Methscopolamine] is lower in “z-score of prototroph abundance” value: 0.77 for the first, -0.68 for the second.

Going from `C[N+](C)(C)CCCCCCCCCC[N+](C)(C)C` [Decamethonium Bromide] to `COc1cc2c(cc1OC)C1CC(=O)C(CC(C)C)CN1CC2` (centres undefined) [Tetrabenazine (Xenazine)], the “z-score of prototroph abundance” value falls from 0.58 to 0.02.

First: Cn1cc(C2=C(c3cn(C4CCN(Cc5ccccn5)CC4)c4ccccc34)C(=O)NC2=O)c2ccccc21
Second: CN1C(=O)COc2c(C(=O)NC3CN4CCC3CC4)cc(Cl)cc21 (centres undefined) [Azasetron HCl]
The “z-score of prototroph abundance” value of the first is higher: 0.73 for the first, 0.42 for the second.

Going from `CC[C@@H](C(N)=O)N1CCCC1=O` [Levetiracetam] to `NC(=O)CN1CCCC1=O` [Piracetam], the “z-score of prototroph abundance” value falls from 0.59 to -1.9.

First: N#Cc1nn(-c2c(Cl)cc(C(F)(F)F)cc2Cl)c(N)c1[S+]([O-])C(F)(F)F (centres undefined) [Fipronil]
Second: CC(NC(C)(C)C)C(=O)c1cccc(Cl)c1 (centres undefined) [Amfebutamone (Bupropion) HCl]
The “z-score of prototroph abundance” value of the first is higher: 0.88 for the first, 0.49 for the second.

First: Nc1ccncc1 [4-Aminopyridine]
Second: O=c1cccc2n1C[C@@H]1CNC[C@H]2C1 [Cytisine]
The “z-score of prototroph abundance” value of the first is lower: -0.05 for the first, 0.46 for the second.

First: COc1ccc(C(CN(C)C)C2(O)CCCCC2)cc1 (centres undefined) [Venlafaxine]
Second: C=CN1CCCC1=O.II [Povidone iodine]
The “z-score of prototroph abundance” value of the first is higher: 0.19 for the first, -1.1 for the second.
